In PubChem BioAssay (Tox21):
Values without a mark were called inactive. Results filed as inconclusive are left out. Entries that show only a call come without a potency. Active and inactive are the calls of the source. Unless noted, calls follow the shape of the full dose curve.

Legend:
[1] = Nuclear factor erythroid 2-related factor 2/antioxidant responsive element (Nrf2/ARE) small molecule agonists: qHTS cell viability counter screen in human keratinocytes (AID 1919968; active = well fitted curve in the direction sought with a large enough effect in the repeat runs; an effect the other way counts as inactive or inconclusive; also: nearly all actives have a fitted effect of over 55% in size)
Method in brief: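 Stably transfected HaCaT (KeratinoSens), 1,500/well. Test agents in DMSO were applied for 23 h, 37 C/5% CO2. CellTiter-Fluor was incubated 1 h before the fluorescence read.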

[2] = Nuclear factor erythroid 2-related factor 2/antioxidant responsive element (Nrf2/ARE) small molecule agonists: luciferase reporter gene qHTS assay in human keratinocytes (AID 1919969); also: nearly all actives have a fitted effect of over 35% in size
[3] = biological target: Gonadotropin-releasing hormone receptor (Homo sapiens) (UniProt P30968); assay: Human gonadotropin-releasing hormone receptor (GnRHR) small molecule agonists, calcium flux assay in GnRHR-HEK293 cells (AID 1920063); also: nearly all actives have a fitted effect of over 35% in size
Sequence of Gonadotropin-releasing hormone receptor (Homo sapiens) (P30968 whole entry, looked up): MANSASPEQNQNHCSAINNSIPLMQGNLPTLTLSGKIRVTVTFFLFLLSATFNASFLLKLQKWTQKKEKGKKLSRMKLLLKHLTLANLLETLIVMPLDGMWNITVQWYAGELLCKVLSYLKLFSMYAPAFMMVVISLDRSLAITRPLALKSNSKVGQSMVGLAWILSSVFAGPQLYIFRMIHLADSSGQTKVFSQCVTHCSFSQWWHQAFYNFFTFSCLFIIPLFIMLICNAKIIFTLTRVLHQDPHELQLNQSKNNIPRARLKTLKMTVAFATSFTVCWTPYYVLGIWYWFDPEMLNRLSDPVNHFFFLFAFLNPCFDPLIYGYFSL
Method in brief: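 Stable human GnRHR HEK293 line. 18 h plating, then calcium dye for 1 h at 37 C. Agonist-mode compound addition from DMSO stocks; fluorescence monitored 3 min.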

[4] = biological target: KiSS-1 receptor (Homo sapiens) (UniProt Q969F8); assay: Human kisspeptin (KISS1R) small molecule agonists, calcium flux assay in KISS1R-HEK293 cells (AID 1920064; active = well fitted curve in the direction sought with a large enough effect in the repeat runs; an effect the other way counts as inactive or inconclusive)
Sequence of KiSS-1 receptor (Homo sapiens) (Q969F8 whole entry, looked up): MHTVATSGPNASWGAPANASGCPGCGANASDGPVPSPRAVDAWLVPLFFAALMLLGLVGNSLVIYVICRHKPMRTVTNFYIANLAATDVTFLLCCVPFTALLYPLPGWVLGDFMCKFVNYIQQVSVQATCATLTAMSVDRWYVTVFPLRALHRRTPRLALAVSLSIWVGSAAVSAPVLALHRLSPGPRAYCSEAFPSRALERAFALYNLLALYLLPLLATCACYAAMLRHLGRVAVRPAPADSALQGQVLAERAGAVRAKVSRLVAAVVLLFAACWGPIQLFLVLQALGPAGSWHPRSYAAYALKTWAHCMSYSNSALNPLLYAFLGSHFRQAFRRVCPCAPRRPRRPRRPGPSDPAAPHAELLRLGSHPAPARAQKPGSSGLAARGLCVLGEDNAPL
Method in brief: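 After overnight (18 h) culture at 37 C/5% CO2, human KISS1R-HEK293 cells received calcium dye for 1 h, then test compound; emission at 540 nm (excitation 480 nm) was tracked for 3 min.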

[5] = G protein-coupled receptor (GPCR) small molecule agonists, calcium flux assay: HEK293 wild type cell line counter screen (AID 1920065)
Method in brief: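 Following 18 h incubation at 37 C/5% CO2, plates got calcium dye for 1 h; compounds, ATP or DMSO were then pinned in and fluorescence followed kinetically (480/540 nm).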

[6] = p53 small molecule agonists, cell-based qHTS assay with human liver microsomes (AID 1963577);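 also: p53 response element beta-lactamase reporter cells with liver microsomes plus NADPH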
Method in brief: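 Steps: plate p53RE-bla cells, incubate 5 h at 37 C; add compound in DMSO; add microsomes (0.5 mg/mL final) and NADPH (0.5 mg/mL final); incubate 16 h at 37 C; add LiveBLAzer, 2 h RT; read fluorescence.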

[7] = p53 small molecule agonists, cell-based qHTS assay with rat liver microsomes (AID 1963578)
Method in brief: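 Metabolic activation is supplied by rat liver microsomes with NADPH (each 0.5 mg/mL final). p53RE-bla cells incubate with compound 16 h at 37 C; reporter activity is measured by LiveBLAzer fluorescence.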

[8] = p53 small molecule agonists, cell-based qHTS assay with rat liver microsomes: qHTS cell viability counter screen (AID 1963580); also: nearly all actives have a fitted effect of over 45% in size
Method in brief: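 Rat liver microsome (0.5 mg/mL final) and NADPH (0.5 mg/mL final) co-incubation with compounds for 16 h at 37 C on HCT-116 p53RE-bla cells; cytotoxicity taken from intracellular ATP luminescence.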

[9] = p53 small molecule agonists, cell-based qHTS assay: qHTS cell viability counter screen (AID 1963581); also: nearly all actives have a fitted effect of over 45% in size
Method in brief: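 qHTS counter screen: 16 h compound exposure at 37 C of p53RE-bla HCT-116 cells (4,000 per well, seeded 5 h prior), cell viability by ATP luminescence.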

[10] = p53 small molecule agonists, cell-based qHTS assay (AID 1963582; active = well fitted activation curve with a large enough effect in the signal ratio in the repeat runs, not every such curve was filed as active; the % refers to the signal ratio; also: potency is read from the fitted curve at half-maximal effect)
Method in brief: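 Measured: fluorescence from cleaved LiveBLAzer substrate. System: p53RE-bla cells, 16 h compound treatment at 37 C, 2 h substrate step at room temperature.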

[11] = biological target: Muscarinic acetylcholine receptor M1 (Homo sapiens) (UniProt P11229); assay: Cholinergic receptor muscarinic 1 (CHRM1) small molecule antagonists, cell-based qHTS assay (AID 1963588); also: nearly all actives have a fitted effect of over 40% in size
Sequence of Muscarinic acetylcholine receptor M1 (Homo sapiens) (P11229 whole entry, looked up): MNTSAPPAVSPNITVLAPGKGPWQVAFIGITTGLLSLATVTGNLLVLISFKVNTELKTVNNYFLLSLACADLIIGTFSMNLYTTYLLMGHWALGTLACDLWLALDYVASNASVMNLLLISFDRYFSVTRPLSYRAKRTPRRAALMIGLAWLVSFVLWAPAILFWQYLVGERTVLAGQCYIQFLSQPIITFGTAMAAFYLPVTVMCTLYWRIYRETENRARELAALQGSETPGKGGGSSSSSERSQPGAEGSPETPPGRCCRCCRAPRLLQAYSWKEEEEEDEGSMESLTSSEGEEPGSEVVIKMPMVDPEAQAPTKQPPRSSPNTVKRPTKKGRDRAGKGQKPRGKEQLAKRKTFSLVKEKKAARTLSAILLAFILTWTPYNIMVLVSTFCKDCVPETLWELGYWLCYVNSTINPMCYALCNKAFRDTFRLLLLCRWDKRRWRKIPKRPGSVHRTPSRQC
Method in brief: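 Compounds were tested at 15 concentrations in three independent runs. Dye-loaded CHRM1-CHO cells were exposed 5 min at room temperature before stimulation by acetylcholine added at 50nM. Intracellular calcium was read kinetically on FDSS for 3 min.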

[12] = biological target: Muscarinic acetylcholine receptor M1 (Homo sapiens) (UniProt P11229); assay: Cholinergic receptor muscarinic 1 (CHRM1) small molecule agonists, cell-based qHTS assay (AID 1963589); also: nearly all actives have a fitted effect of over 35% in size
Method in brief: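 Kinetic fluorescence (1 s intervals) of calcium-sensitive dye in human M1 CHO cells after compound addition; cells pre-incubated 18 h at 37 C/5% CO2 and dye-loaded 1 h.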

[13] = cAMP Responsive Elements (CRE) small molecule agonists, cell-based qHTS assay (AID 1963590)
Method in brief: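 Test agents in DMSO were incubated 3 h at 37 C/5% CO2 with CRE-bla HEK 293T cells seeded 18 h earlier; LiveBLAzer B/G FRET substrate was added and read after 2 h at room temperature.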

[14] = cAMP Responsive Elements (CRE) small molecule antagonists, cell-based qHTS assay (AID 1963591; active = well fitted inhibition curve with a large enough effect in the signal ratio in the repeat runs, not every such curve was filed as active; the % refers to the signal ratio)
Method in brief: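 Reporter line CRE-bla HEK 293T in dialyzed-FBS DMEM; cells preincubated 18 h, treated 3 h with compound plus NKH477 (0.25 uM final); LiveBLAzer FRET, 2 h RT.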

[15] = biological target: Beta-2 adrenergic receptor (Homo sapiens) (UniProt P07550); assay: Adrenergic beta2 receptor (ADRB2) small molecule antagonists, cell-based qHTS assay (AID 1963592); also: series mostly up to about 92 µM; nearly all actives have a fitted effect of over 50% in size
Sequence of Beta-2 adrenergic receptor (Homo sapiens) (P07550 whole entry, looked up): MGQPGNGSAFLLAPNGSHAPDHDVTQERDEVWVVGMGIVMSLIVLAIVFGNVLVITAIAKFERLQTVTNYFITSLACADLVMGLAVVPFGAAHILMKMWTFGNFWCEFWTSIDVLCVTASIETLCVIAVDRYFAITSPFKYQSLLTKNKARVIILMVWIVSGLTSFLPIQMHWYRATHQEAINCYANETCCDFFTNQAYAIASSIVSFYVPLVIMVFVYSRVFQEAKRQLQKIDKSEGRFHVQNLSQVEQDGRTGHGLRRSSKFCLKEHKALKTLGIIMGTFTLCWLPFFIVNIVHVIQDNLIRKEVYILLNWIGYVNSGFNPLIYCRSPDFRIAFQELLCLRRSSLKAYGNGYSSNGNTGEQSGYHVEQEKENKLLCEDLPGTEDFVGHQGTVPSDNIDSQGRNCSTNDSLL
Method in brief: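 Assay format: CHO-ADRB2 cells, 18-20hr seeding at 37C/5% CO2, then compound plus 1nM isoproterenol agonist mix for 0.5hr RT. Homogeneous time-resolved fluorescence cAMP detection after 1hr, expressed as 665/615 nm ratio.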

[16] = biological target: D(2) dopamine receptor (Homo sapiens) (UniProt P14416); assay: Dopamine D2 receptor (DRD2) small molecule agonists, cell-based qHTS assay (AID 1963594); also: nearly all actives have a fitted effect of over 35% in size
Sequence of D(2) dopamine receptor (Homo sapiens) (P14416 whole entry, looked up): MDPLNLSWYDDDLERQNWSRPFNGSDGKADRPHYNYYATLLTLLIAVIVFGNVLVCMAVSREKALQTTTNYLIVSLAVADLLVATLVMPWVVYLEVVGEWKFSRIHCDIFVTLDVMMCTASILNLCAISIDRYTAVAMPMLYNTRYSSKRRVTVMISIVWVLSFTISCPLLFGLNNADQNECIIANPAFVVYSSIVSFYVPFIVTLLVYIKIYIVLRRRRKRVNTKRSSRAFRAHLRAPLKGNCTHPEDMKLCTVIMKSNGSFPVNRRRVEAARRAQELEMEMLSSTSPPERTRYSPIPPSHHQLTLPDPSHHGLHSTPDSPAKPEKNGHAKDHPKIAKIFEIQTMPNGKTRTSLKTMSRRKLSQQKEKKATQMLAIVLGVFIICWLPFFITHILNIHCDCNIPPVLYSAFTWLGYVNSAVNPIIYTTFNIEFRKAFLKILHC
Method in brief: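 cAMP accumulation in DRD2-HEK293 cells measured by HTRF after 1 h detection; compounds added 10 min before NKH477 (200nM […]) forskolin-analogue stimulation, 30 min at room temperature, with Ro20-1724 present at 0.1 mM final.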

[17] = biological target: 5-hydroxytryptamine receptor 2A (Homo sapiens) (UniProt P28223); assay: 5-hydroxytryptamine receptor 2A (HTR2A) small molecule antagonists, cell-based qHTS assay (AID 1963586); also: nearly all actives have a fitted effect of over 45% in size
Sequence of 5-hydroxytryptamine receptor 2A (Homo sapiens) (P28223 whole entry, looked up): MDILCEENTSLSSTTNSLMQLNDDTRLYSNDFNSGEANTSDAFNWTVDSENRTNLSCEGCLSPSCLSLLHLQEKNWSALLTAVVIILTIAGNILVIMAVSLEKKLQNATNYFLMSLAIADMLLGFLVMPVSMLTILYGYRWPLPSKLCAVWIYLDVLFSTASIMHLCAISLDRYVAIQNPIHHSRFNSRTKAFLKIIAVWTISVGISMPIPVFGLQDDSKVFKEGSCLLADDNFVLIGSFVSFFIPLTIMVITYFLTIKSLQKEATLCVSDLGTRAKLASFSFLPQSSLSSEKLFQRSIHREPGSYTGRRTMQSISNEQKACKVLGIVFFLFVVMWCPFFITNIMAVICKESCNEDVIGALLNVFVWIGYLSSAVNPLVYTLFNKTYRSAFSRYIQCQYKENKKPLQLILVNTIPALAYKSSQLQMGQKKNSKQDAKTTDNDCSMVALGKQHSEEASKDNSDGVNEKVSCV
Method in brief: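 CHO cells stably expressing human HTR2A were plated for 18 h at 37 C, then loaded with calcium dye for 1 h. Compounds were preincubated 5 min at room temperature before DOI (4 nM solution) was added. Kinetic fluorescence was read for 3 min.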

[18] = biological target: 5-hydroxytryptamine receptor 2A (Homo sapiens) (UniProt P28223); assay: 5-hydroxytryptamine receptor 2A (HTR2A) small molecule agonists, cell-based qHTS assay (AID 1963587); also: nearly all actives have a fitted effect of over 30% in size
Method in brief: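 Kinetic calcium-flux fluorescence (2 min, 1 sec intervals) after compound addition in agonist mode. HTR2A-CHO cells were cultured 18 h, then dye-loaded 1 h at 37 C.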

[19] = biological target: Beta-2 adrenergic receptor (Homo sapiens) (UniProt P07550); assay: Adrenergic beta2 receptor (ADRB2) small molecule agonists, cell-based qHTS assay (AID 1963593);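 also: CHO cells stably overexpressing human ADRB2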
Method in brief: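 CHO cells stably over-expressing ADRB2 were plated overnight at 37C, then dosed with compounds plus a stimulation mix containing 100uM IBMX and 25uM Ro-20-1724 for 0.5hr at room temperature. cAMP was measured by HTRF competition, 1hr.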

[20] = biological target: D(2) dopamine receptor (Homo sapiens) (UniProt P14416); assay: Dopamine D2 receptor (DRD2) small molecule antagonists, cell-based qHTS assay (AID 1963595; active = well fitted inhibition curve with a large enough effect in the signal ratio in the repeat runs, with a control signal flat; the % refers to the signal ratio)
Method in brief: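 Readout: HTRF cAMP, cAMP-d2 competing with cellular cAMP for anti-cAMP cryptate, read after 1 h. Cells: DRD2-HEK293. Conditions: 0.1 mM Ro20-1724, 12 nM quinpirole, 200 nM NKH477, 30 min RT.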

With `CCCCCCCCCC(=O)OCC` the Potency [1] was “inactive”, the Potency [2] was “inactive” and the Potency [3] was “inactive”. For the same compound, the outcome [4] was “inactive”, the outcome [5] was “inactive” and the Potency [6] was “inactive”. For the same compound, the Potency [7] was “inactive”, the Potency [8] was “inactive” and the Potency [9] was “inactive”. The Potency [10] was “inactive”, the Potency [11] was “inactive” and the Potency [12] was “inactive”. The Potency [13] was “inactive”, the Potency [14] was “inactive” and the Potency [15] was “inactive”. The Potency [16] was “inactive”.

For `Cc1ccc2nc(N)[nH]c(=O)c2c1Sc1ccncc1`, the Potency [1] was “inactive”, the Potency [2] was “inactive” and the Potency [3] was “inactive”. For the same compound, the outcome [4] was “inactive”, the outcome [5] was “inactive” and the Potency [6] was “inactive”. For the same compound, the Potency [7] was “inactive”, the Potency [8] was “inactive” and the Potency [9] was “inactive”. The Potency [17] was “inactive”, the Potency [18] was “inactive” and the Potency [11] was “inactive”. For the same compound, the Potency [12] was “inactive”, the Potency [13] was “inactive” and the Potency [14] was “inactive”. The Potency [15] was “inactive”, the Potency [19] was “inactive” and the Potency [16] was “inactive”. The Potency [20] was “inactive”.

For `CCS(=O)(=O)CCn1c([N+](=O)[O-])cnc1C`, the Potency [1] was “inactive”, the Potency [2] was “inactive” and the Potency [3] was “inactive”. The outcome [4] was “inactive”, the outcome [5] was “inactive” and the Potency [6] was “inactive”. For the same compound, the Potency [7] was “inactive”, the Potency [8] was “inactive” and the Potency [9] was “inactive”. The Potency [10] was “inactive”, the Potency [13] was “inactive” and the Potency [14] was “inactive”. The Potency [15] was “inactive”, the Potency [16] was “inactive” and the Potency [20] was “inactive”.

For `C[C@H]1O[C@@H](n2cc(F)c(=O)[nH]c2=O)[C@H](O)[C@@H]1O`, the Potency [1] was “inactive”, the Potency [2] was “inactive” and the Potency [3] was “inactive”. The outcome [4] was “inactive”, the outcome [5] was “inactive” and the Potency [6] was “inactive”. The Potency [7] was “inactive”, the Potency [8] was “inactive” and the Potency [9] was “inactive”. The Potency [10] was 15.8 µM (active), the Potency [13] was “inactive” and the Potency [14] was “inactive”. The Potency [15] was “inactive”, the Potency [19] was “inactive” and the Potency [20] was “inactive”.

For `Cn1c(=O)cc(Oc2ccc(F)cc2F)c2cnc(NCC(C)(C)O)nc21`, the Potency [1] was “inactive”, the Potency [2] was “inactive” and the Potency [3] was “inactive”. The outcome [4] was “inactive”, the outcome [5] was “inactive” and the Potency [6] was “inactive”. The Potency [7] was “inactive”, the Potency [8] was “inactive” and the Potency [9] was “inactive”. The Potency [10] was “inactive”, the Potency [18] was “inactive” and the Potency [11] was “inactive”. The Potency [12] was “inactive”, the Potency [15] was “inactive” and the Potency [19] was “inactive”. The Potency [16] was “inactive” and the Potency [20] was “inactive”.

In the case of `C[C@@H]1CN(c2c(F)c(N)c3c(=O)c(C(=O)O)cn(C4CC4)c3c2F)C[C@H](C)N1`, the activity change, negative = cytotoxicity [1] is reported as 1.83% [at 19 µM], the activity, positive = activation [2] is reported as -7.44% [at 19 µM] and the activity change [3] is reported as 0.726% [at 11.8 µM, stronger effect = higher value]. For the same compound, the activation [4] was -1.07% [at 15.8 µM], the activation [5] was -0.768% [at 11.8 µM] and the activation [6] was -0.339% [at 13.5 µM]. The activation [7] was 0.693% [at 13.6 µM], the activity change, negative = cytotoxicity [8] was 3.67% [at 13.5 µM] and the activity change, negative = cytotoxicity [9] was 5.52% [at 13.5 µM]. The activation [10] was -0.164% [at 13.5 µM], the activation [13] was -1.16% [at 19 µM] and the activity change, negative = inhibition [14] was -4.06% [at 18.9 µM]. The activity change, negative = inhibition [15] was 8.12% [at 19 µM], the Potency [19] was “inactive” and the activation [16] was -2.73% [at 19 µM]. The activity change, negative = inhibition [20] was 0.614% [at 18.9 µM].

With `Cn1c(=O)c2c(ncn2CC(O)CO)n(C)c1=O` (stereo not drawn) the Potency [1] was “inactive”, the Potency [2] was “inactive” and the Potency [3] was “inactive”. The outcome [4] was “inactive”, the outcome [5] was “inactive” and the Potency [6] was “inactive”. For the same compound, the Potency [7] was “inactive”, the Potency [8] was “inactive” and the Potency [9] was “inactive”. The Potency [10] was “inactive”, the Potency [13] was “inactive” and the Potency [14] was “inactive”. The Potency [15] was “inactive”, the Potency [16] was “inactive” and the Potency [20] was “inactive”.
